# Measured values as given in PubChem BioAssay.
# “And” between values parts separate entries of the source, which are not always exact repeats. Equal values may be shown once. The source made the active and inactive calls.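 How the source made its calls, unless noted: active means compounds whose cell count with miR-34 switched on is under 0.7 times the count with it off; inactive means the rest.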
# Tests used:
# [1] = viability loss with induced miR-34 in A549 – imaging, A549 dox-inducible miR-34, nuclei and caspase counts, primary screen (AID 1347080); conditions: A549 miR-34 inducible, Hoechst nuclei count, 48 h; further: test concentration not given here
# [2] = MELAS cybrid and Rieske KO viability enhancers – cell-based, MELAS cybrids, Rieske KO mouse fibroblasts, CellTiter-Glo, primary screen (AID 1508586;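 active means mean z-score across replicates of 1.96 or higher in either the MELAS or the Rieske mutant cell line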;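 further: test concentration not given here; z relative to plate mean and SD of compound and empty wells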); conditions: low glucose
# [3] = galactose survival enhancers in mitochondrial complex I cybrids – cell-based, galactose medium, ATP luminescence, primary screen (AID 1645843;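 active means z-score of at least 1.8 in each of two replicates, scored against plate mean and spread of sample wells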;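 further: positive z means more ATP and so rescue of galactose-driven cybrid death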); conditions: complex I mutant cybrid cells, 72 h, stronger effect = higher value
# [4] = stronger effect = lower value, cell number ratio, induced over uninduced
# [5] = measured here: relative caspase fold change +Dox/-Dox
# [6] = measured here: total cells with miR-34 induction, stronger effect = lower value
# [7] = measured here: total cells without miR-34 induction
# [8] = MELAS cybrid survival, CellTiter-Glo 48 h, stronger effect = higher value
# [9] = Rieske KO mouse fibroblast survival, CellTiter-Glo 72 h
SMILES,"fold change [1, 4]","fold change [1, 5]","cell count [1, 6]","cell count [1, 7]","z-score [2, 8]","z-score [2, 9]",z-score [3]
Cc1cc(C(=O)N2CCc3[nH]nc(COc4ccccc4)c3C2)c(C)o1,0.899 (inactive),1.21,8460,9410,-0.0896 (inactive),-0.219,-0.42 (inactive)
COc1ccc(CCNCC(O)COc2cccc(C)c2)cc1OC (stereo not drawn),0.915 (inactive),0.555,8400,9170,-1.33 (inactive),0.533,-0.99 (inactive)
COc1cccc2c(=O)n(Cc3ccc4nonc4c3)cnc12,0.912 (inactive),1.93,8180,8980,0.215 (inactive),-0.341,-0.545 (inactive)
COc1ccccc1-c1noc(Cc2ccc3c(c2)OCO3)n1,0.864 (inactive),2.45,7680,8890,0.0213 (inactive),1.35,1.62 (inactive)
CCn1ccnc1CN(C)C(=O)c1cc(-c2cnc(N)nc2)nc2c(C)cccc12,0.899 (inactive),1.48,8320,9260,-1.11 (inactive),1.17,1.16 (inactive)
CN(Cc1nc2ccc(Cl)cc2[nH]1)C(=O)c1n[nH]c2ccccc12,0.846 (inactive),1.41,6230,7360,-0.529 (inactive),0.953,1.46 (inactive)
Nc1cccc(-c2cccc(OCc3ccccc3)c2)n1,0.803 (inactive),1.74,7230,9010,-0.19 (inactive),-0.156,-0.555 (inactive)
NC(=O)Cc1c[nH]c2ccccc12,0.914 (inactive),0.482,8170,8950,0.728 (inactive),-0.479,0.1 (inactive)
O=C(O)CCCc1nc(-c2cccc([N+](=O)[O-])c2)no1,0.855 (inactive),0.356,7990,9350,1.15 (inactive),-0.0224,0.71 (inactive)
COc1ccccc1C(=O)N1CCC(n2cc(-c3ccccn3)nn2)CC1,0.917 (inactive),1.29,8760,9560,0.129 (inactive),-0.319,-0.23 (inactive)
Cc1ccc(NC(=O)c2ccc3nccnc3c2)cn1,0.855 (inactive),1.41,8560,10000,0.00943 (inactive),-0.47,-0.48 (inactive)
c1ccc(NCc2cccnc2)cc1,0.876 (inactive),1.56,8370,9560,-0.153 (inactive),-0.0248,0.545 (inactive)
CCSCCNc1nccc(-c2cn(C)nc2C)n1,0.861 (inactive),2.06,8420,9770,-0.242 (inactive),0.458,-0.585 (inactive)
O=c1[nH]cnc2sc3c(c12)CCCC3,0.885 (inactive),0.876,8460,9560,-0.212 (inactive),0.0845,0.635 (inactive)
COc1ccc(C(=O)N2CCN(C(=O)c3ccc4sc(N)nc4c3)CC2)cc1,0.916 (inactive),0.875,9050,9880,-0.342 (inactive),-0.192,-0.575 (inactive)
O=S(=O)(O)CCNC1CCCCC1,0.931 (inactive),0.147,9490,10200,0.282 (inactive),-0.218,0.78 (inactive)
CC(O)c1cn(C2CCN(c3ncnc4nc[nH]c34)CC2)nn1 (stereo not drawn),0.902 (inactive),1.71,9250,10300,0.294 (inactive),-0.198,-0.55 (inactive)
CS(=O)(=O)c1ccc(C(=N)N)cc1,0.887 (inactive),0.391,8670,9770,0.807 (inactive),-0.298,0.2 (inactive)
O=C1NCC(=O)N2CCCC12 (stereo not drawn),0.892 (inactive),0.892,8240,9240,-0.237 (inactive),-0.595,0.315 (inactive)
c1cc(-c2nc(Cc3ccsc3)no2)c2nccnc2c1,0.89 (inactive),0.787,8210,9220,-0.0904 (inactive),1.15,0.105 (inactive)
O=C(NCCc1nc2ccc(F)cc2[nH]1)c1cnccn1,0.896 (inactive),1.56,8500,9500,0.845 (inactive),-0.308,-0.435 (inactive)
Cn1nc(C(C)(C)C)cc1NC(=O)Nc1ccc(Cl)cc1,0.806 (inactive),1.05,7030,8720,1.19 (inactive),-0.375,0.155 (inactive)
CC(=O)C=Cc1cn(C)c2ccccc12,0.824 (inactive),0.579,7690,9340,1.15 (inactive),0.123,0.49 (inactive)
O=C1CC(c2ccc(O)cc2)Oc2cc(O)ccc21 (stereo not drawn),0.9 (inactive),0.718,8540,9500,0.67 (inactive),-0.313,0.305 (inactive)
c1nc(N2CCOCC2)c2[nH]cnc2n1,0.913 (inactive),0.416,8460,9270,-0.198 (inactive),-0.176,1.15 (inactive)
CC(C)C(N)C(=O)OCCOCn1cnc2c(=O)[nH]c(N)nc21 (stereo not drawn),0.946 (inactive) and 0.861 (inactive),1.94 and 0.803,9720 and 8030,10300 and 9320,-0.311 (inactive),0.593,0.365 (inactive)
CCn1ncc(NC(=O)Cn2nc(C)c(-c3ccc(-n4cccn4)cc3)c2C)n1,0.87 (inactive),1.42,4370,5020,-1.09 (inactive),1.3,-0.54 (inactive)
Cc1nsc(NC(=O)N2CCC(C(O)CC(C)C)CC2)n1 (stereo not drawn),0.832 (inactive),2.21,6540,7860,0.507 (inactive),-0.186,-0.63 (inactive)
CN(CCc1ccccn1)C(=O)c1ccc2sc(N)nc2c1,0.88 (inactive),0.927,8380,9520,0.048 (inactive),-0.377,-0.435 (inactive)
